Bioassay records (PubChem)
Only some compounds are listed: those with a hit (about 6.9% of all), similar ones and a draw of the others.
SW480 rerep = A quantitative high throughput screen for small molecules that induce DNA re-replication in SW480 colon adenocarcinoma cells | Potency, µM (series often up to 46.1 µM), without a hit: at the top dose re-replication activation, hits mostly activators | SW480 DNA re-replication, Hoechst DNA content imaging, 48 h | 340,000 tested, 1.8% active | AID 624297, 2012; note: potency is the fitted concentration of half-maximal effect; % of control where 0% means no effect; nearly all actives have a fitted effect of over 55% in size
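Treated cells incubate 48 hr (37 C, 5% CO2), are stained 40 min with Hoechst, and nuclear fluorescence is enumerated; a rise in nuclei with high DNA signal marks re-replication.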
KB-V1 cytotox = qHTS assay for MDR1-selective chemotherapeutics: Primary screen using the drug-selected MDR subline cells KB-V1; AID 1347076, 2019; Potency, µM (highest dose often 46.1 µM), usual class: cytotoxic; 400,000 tested, 3.4% active; KB-V1 MDR cells viability, CellTiter-Glo, 72 h; note: potency is the fitted concentration of half-maximal effect; % is set by controls: 0 for no effect and ±100 for the full control effect; nearly all actives have a fitted effect of over 60% in size
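Luminescent ATP read-out (CellTiter-Glo, 10 min) measures survival of drug-selected KB-V1 MDR cells after 72 h, 37 degrees C compound exposure. Medium: phenol-red-free DMEM, 10% FBS. Values from fitted concentration-response curves.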
MCF10A rerep = A quantitative high throughput screen for small molecules that induce DNA re-replication in MCF 10a normal breast cells. AID 624296, 2012. Potency, µM (titrated, usually from 46.1 µM), without a hit: top-dose activity, positive = re-replication, most hits filed as activators. MCF 10A DNA re-replication, Hoechst nuclear intensity, 48 h. 350,000 tested, 2.9% active; note: potency is the fitted concentration of half-maximal effect; % of control where 0% means no effect; nearly all actives have a fitted effect of over 50% in size
ASM inhibitor = Inhibitors of Secretory Acid Sphingomyelinase (S-ASM): qHTS; Sphingomyelin phosphodiesterase (Homo sapiens), P17405; placental ASM, HMU-PC fluorogenic substrate, 60 min; Potency, µM (top dose mostly 57.5 µM), for inactives: top-dose activity change, negative = inhibition, actives largely listed as inhibitors; 340,000 tested, 0.006% active; AID 504937, 2011; note: potency is the fitted concentration of half-maximal effect
Target sequence (P17405 47-631 limits assumed): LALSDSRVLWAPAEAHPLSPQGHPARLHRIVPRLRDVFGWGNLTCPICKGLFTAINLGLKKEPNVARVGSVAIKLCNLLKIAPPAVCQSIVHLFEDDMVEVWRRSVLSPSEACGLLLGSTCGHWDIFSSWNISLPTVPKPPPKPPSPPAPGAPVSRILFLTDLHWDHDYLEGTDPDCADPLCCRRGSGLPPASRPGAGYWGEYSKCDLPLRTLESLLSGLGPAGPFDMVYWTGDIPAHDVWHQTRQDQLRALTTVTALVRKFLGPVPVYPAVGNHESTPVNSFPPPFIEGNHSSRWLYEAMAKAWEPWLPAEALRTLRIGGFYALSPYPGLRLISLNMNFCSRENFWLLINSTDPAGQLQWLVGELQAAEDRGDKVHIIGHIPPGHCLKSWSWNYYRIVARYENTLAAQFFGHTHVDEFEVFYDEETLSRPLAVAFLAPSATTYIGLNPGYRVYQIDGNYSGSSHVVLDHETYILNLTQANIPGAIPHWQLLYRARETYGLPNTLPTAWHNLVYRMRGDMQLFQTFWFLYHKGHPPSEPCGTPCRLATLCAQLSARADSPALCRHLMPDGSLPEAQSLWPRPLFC
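Fluorogenic HMU-PC substrate (9 uM final) is turned over by placental ASM in 60 min at 37 C after a 10 min compound preincubation. Reaction ended by alkaline stop (pH 10), with fluorescence read at 386/447 nm.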
Giardia kill = Small Molecules that selectively kill Giardia lamblia: qHTS. Giardia lamblia trophozoite viability. activity change, % at 7.66 µM, hits read low. 340,000 tested, 0.15% active; in the data active = activity change below about -80%; inconclusive = between about -30% and that limit;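 note: parasites exposed to compound for two days anaerobically before the ATP read; % is set by controls: 0 for no effect and ±100 for the full control effect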
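Luminescent ATP signal served as the viability read-out, measured 15-30 min after adding ATP detection reagent to trophozoites that had been incubated with compounds for 48 hrs at 37 deg C anaerobically at 100 cells/well.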
KB-3-1 tox = qHTS assay for MDR1-selective chemotherapeutics: Primary screen using the parental adenocarcinoma cell KB-3-1; KB-3-1 viability, CellTiter-Glo ATP luminescence, 72 h; Potency, µM (doses to about 46.1 µM), usual class: cytotoxic; 400,000 tested, 1.4% active; AID 1347075, 2019; note: potency is the fitted concentration of half-maximal effect; % is set by controls: 0 for no effect and ±100 for the full control effect; nearly all actives have a fitted effect of over 60% in size
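Cytotoxicity measured as CellTiter-Glo luminescence after 72 h at 37 C. Compound titrations were pinned onto drug-naive KB-3-1 parental adenocarcinoma cells grown in DMEM with 10% FBS, and normalized data fitted to concentration-response curves.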
* hit, by the source's call; i = inactive; ? = inconclusive; / = not tested or not shown; [ ] = dose if it differs, or a comment. Unless noted, calls come from the whole dose curve; as a rule, active = well fitted curve in the direction sought with a large enough effect; inconclusive = small, poorly fitted or top-dose-only effect, or another doubt; inactive = no such curve, though single readings can be large; an effect the other way counts as inactive or inconclusive.

SMILES | SW480 rerep | KB-V1 cytotox | MCF10A rerep | ASM inhibitor | Giardia kill | KB-3-1 tox
Cc1ccc(NC(=O)CS(=O)CC(=O)Nc2cnc3ccccc3c2)cc1Cl (centres undefined) | -1% | i | 24% | -4% | -10 | i
Cc1cc(C)c(OCC(=O)Nc2nc(-c3ccccn3)cs2)c(C)c1 | 21% | 6.5µM* | -16% | -4% | 13 | ?
Cc1ccc(NC(=S)N2CCN(Cc3ccc4c(c3)OCO4)CC2)c(C)c1 | 1%[9.22 µM] | i | ? | 0% | 9 | i
CCc1ccc(NC(=O)C(CC)Sc2nc3cc4c(cc3c(=O)n2Cc2ccco2)OCO4)cc1 (centres undefined) | ? | ? | 18µM* | -6% | 6 | ?
COc1cc(-c2noc(C)c2C(=O)NCCc2c[nH]c3ccccc23)cc(OC)c1OC | -4% | ? | ? | 4% | -6 | i
CC(C)CNS(=O)(=O)c1ccccc1C(=O)N1CCCCC1 | -5% | 15µM* | 1% | 1% | -9 | i
Cc1ccc(NC(=O)C(C)Sc2nc(-c3ccccc3)cc(=O)[nH]2)cc1 (centres undefined) | -10% | i | 0% | -2% | 10 | i
COc1ccc(NC(=O)Cn2cnc3ccc(S(=O)(=O)N4CCC(C)CC4)cc3c2=O)cc1OC | / | i | / | / | / | i
CC(C)C(=O)Nc1nc2cc3c(cc2s1)OCO3 | -4% | i | -1% | 1% | 12 | i
Cc1ccc(C(=O)c2cc([N+](=O)[O-])ccc2N2CCCCC2)cc1 | 0.58µM* | ? | ? | -11% | -11 | i
Cc1ccc(/C=C/C(=O)OC(C)C(=O)NC2CCCCC2C)o1 (centres undefined) | -3% | ? | 0% | 2% | -2 | i
O=C1C(NS(=O)(=O)c2cccs2)=C(N2CCOCC2)C(=O)c2ccccc21 | -6% | i | -4% | 0% | -16 | i
CC1=CN2C(=N)/C(=C/c3cn(CCCOc4ccccc4C)c4ccccc34)C(=O)N=C2S1 | 15µM* | i | 22% | 5% | -13 | i
Cc1cccc(Cn2c(=O)n(CC3CCC(C(=O)N4CCOCC4)CC3)c(=O)c3sccc32)c1 (centres undefined) | / | i | / | / | / | i
C[C@@H]1CC(=O)[C@H]2CC(CO)=CCC[C@@H]2[C@@]1(C)CC/C(=C/CO)CO | -77% | i | -1% | 0% | 4 | i
CCc1nnc(NC(=O)c2nc(S(=O)(=O)Cc3ccccc3)ncc2Cl)s1 | ? | ? | 0.82µM* | 1% | -16 | 23µM*
O=C(C[n+]1cc(Br)cc2ccccc21)c1ccc(O)c(O)c1 | / | i | / | / | / | ?
CCNC(=O)C(Sc1ccccc1)c1ccccc1 (centres undefined) | -5% | i | 1% | 6% | -3 | i
C=CCN1C(=O)/C(=C/c2ccc(OC(C)=O)c(OCC)c2[N+](=O)[O-])SC1=S | 23% | ? | 3.7µM* | -8% | 0 | ?
Cc1cccc(N(Cc2cc(=O)[nH]c3ccccc23)C(=O)CCl)c1 | ? | ? | ? | -2% | 5 | i
COc1cc(Nc2nc(SCC#N)nc3ccccc23)cc(OC)c1OC | -6% | 21µM* | -5% | 0% | -5 | i
Cc1nccc(-c2cccc(N/N=C(\C#N)C(=O)c3ccccc3)c2)n1 | ? | ? | 13% | -10% | ? | ?
CCc1cccc(C)c1NC(=O)CN1C(=O)NC(CCc2ccccc2)C1=O (centres undefined) | 6% | i | -1% | 2% | 10 | i
Cc1c(Cl)ccc2c(C(O)CBr)cc(-c3ccccc3)nc12 (centres undefined) | ? | i | 21µM* | -25% | 2 | i
COc1ccc(-c2cn(-c3ccccc3)c(=S)[nH]2)cc1OC | -5% | i | 2% | 0% | -10 | 3.3µM*
SMILES | SW480 rerep | KB-V1 cytotox | MCF10A rerep | ASM inhibitor | Giardia kill | KB-3-1 tox
COc1ccc([C@H]2CC(=O)C=C(c3ccc(OC)cc3OC)C2)cc1 | 13µM* | 1.5µM* | ? | 3% | 7 | 0.82µM*
Cc1ccc(S(=O)(=O)Oc2ccc3ccc(O)cc3c2)cc1 | -17% | ? | 1µM* | -3% | 7 | i
O=[N+]([O-])c1ccc(Sc2cc[n+]([O-])c3ccccc23)c([N+](=O)[O-])c1 | 0.82µM* | ? | 19% | -7% | 20 | i
COc1ccc(S(=O)(=O)NCc2ccccn2)cc1NC(=O)c1ccccc1F | 5.8µM* | 1.8µM* | 13µM* | 5% | -14 | 1.5µM*
Cc1cccc(C)c1N=Cc1c(O)n(-c2nccs2)c(=O)c2ccccc12 | 1% | 23µM* | 3% | -11% | 6 | i
CCOC(=O)c1ccc(-n2cccc2/C=C2\NC(=O)NC2=O)cc1 | 18µM* | 7.3µM* | 7.3µM* | 1% | 15 | 5.8µM*
Cc1nc2c3ccccc3n(Cc3ccccc3F)c2s1 | 17% | ? | 15µM* | -3% | 14 | i
Cc1nnc2c(N3CCN(c4ccccc4)CC3)nc3ccc(C(=O)c4ccccc4)cc3n12 | / | i | / | / | / | i
CC(=O)Nc1ccc(S(=O)(=O)N(CCCN2CCOCC2)Cc2cccs2)cc1 | 7% | i | 1.2µM* | 1% | -8 | i
CCOCCCNC(=O)c1ccc2c(c1)N(CC)C(=O)c1ccccc1S2=O (centres undefined) | 5% | 18µM* | 6% | 2% | -1 | ?
CC(=O)Nc1ccc(NC(=O)CCN2C(=O)c3ccccc3C2=O)cc1 | -38% | i | 0.58µM* | 0% | -11 | i
OCC1(Cc2cccc(C(F)(F)F)c2)CCN(Cc2cc(F)cc(F)c2)CC1 | ? | ? | 23µM* | -6% | 15 | ?
CC(=O)NS(=O)(=O)c1cccnc1Nc1cccc(Cl)c1 | -5% | i | -1% | -3% | -12 | i
O=C(Nc1ccc(S(=O)(=O)Nc2ccccc2)cc1)N1CCCC1 | / | i | / | / | / | i
CC(=O)NC(Cc1ccc(F)cc1)C(=O)NC1CCN(c2ncccc2[N+](=O)[O-])CC1 (centres undefined) | -33% | i | 0.82µM* | -5% | ? | i
N#CC1=C(SCC(=O)NC2CC2)NC(=O)C(C#N)C12CCCCC2 (centres undefined) | -4% | i | 20% | 2% | 0 | i
Cc1csc(B(O)O)c1 | / | i | / | / | 20 | i
